PubChem BioAssay (NCATS)
Records with an inconclusive call do not appear. A number with no mark means an inactive call. Active and inactive are the calls of the source. The call rests on the fitted dose curve; in most records, active means well fitted inhibition curve with a large enough effect; inconclusive means small, poorly fitted or top-dose-only effect; inactive means flat fitted curve, though single readings scatter.

Tested on: Zika virus NS2B-NS3 protease
Assay: Primary screen GU AMC qHTS for Zika virus inhibitors (AID 1347154); further: nearly all actives have a fitted effect of over 70% in size;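 on activity change, negative = inhibition: 0% = no-inhibitor control and -100% = no-enzyme control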
Details: Zika NS2B-NS3 unlinked protease, AMC fluorogenic substrate; series mostly up to 54.1 µM; activity change, negative = inhibition: at the top concentration
Excerpt: Avindra Nath, Ph.D., National Institute of Neurological Disorders and Stroke (NINDS), Bethesda, MD
Radhakrishnan Padmanabhan, Ph.D., Georgetown University (GU), Washington D.C.
Zika Virus causes congenital defects, including microcephaly and is associated with Guillain-Barre syndrome, eningoencephalitis and myelitis in infected adult. […] Using a target-based approach, we hope to establish a screening paradigm to uncover novel, cell-active NS2B-NS3 protease (Zika Virus) specific inhibitors from NCATS' collection of small molecules using qHTS.
Early Translation Branch (ETB)
National Center for Advancing Translational Sciences (NCATS), Rockville, MD
National Institute of Health (NIH), Bethesda, Maryland
Padmanabhan lab provided the NS2B hydrophilic domain and NS3 protease domain in a noncovalent complex used for the unlinked assay. Control compound aprotinin is obtained from Thermo Scientific (#78432; Waltham, Massachusetts). NS2B-NS3 AMC substrate (Bz-Nle-Lys-Arg-Arg-AMC; Nle-KRR-AMC) purchased from Bachem (#I-1995; Torrance, CA). Ac-VKTGKR-AMC purchased from Genscript or Bachem, Ac-FAAGKR-AMC purchased from Genscript, Ac-GLVKRR-AMC purchased from Genscript, Ac-LKKR-AMC purchased from Genscript.
GU AMC unlinked NS2B-NS3 protease qHTS protocol
Briefly, 3 microL of Zika virus unlinked NS2B-NS3 protease (25 nM for linked final concentration), in assay buffer (10 mM Tris-HCl pH 8.0 with 0.01% Tween 20) was dispensed into a 1,536-well solid-bottom black plate (Greiner Bio One, Monroe, NC). […] Plates were then read immediately on a ViewLux High-throughput CCD imager (PerkinElmer, Waltham, MA) equipped with standard UV fluorescence optics (340(30) nm excitation, 450(20) nm emission) then incubated (room temperature, protected from light) for 15 minutes (~20% conversion). The change in fluorescence intensity over the 15-minute reaction period was normalized against no-inhibitor and no-enzyme controls and the resulting percent inhibition data were fitted to a 4-parameter Hill equation. Aprotinin was used as the intraplate control.
Potency means the concentration at half of the fitted maximal effect.

Compound | activity change, negative = inhibition | Potency
CC(C)(C)NCC(O)COc1ccc(NC(=O)NC2CCCCC2)cc1 (stereo not given) | 2.57% | –
COc1ccc2[nH]c(S(=O)Cc3ncc(C)c(OC)c3C)nc2n1 (stereo not given) | -10.9% | –
CN(C)CCCO[C@@H]1[C@H]2OC(C)(C)O[C@H]2O[C@@H]1C(O)CO (stereo not given in full) | -8.19% | –
C=Cc1c(C)c2cc3[nH]c(cc4nc(cc5nc(cc1[nH]2)C(C)=C5CCC(=O)O)C(CCC(=O)O)=C4C)c(C)c3C=C | 2.68% | –
CN1[C@@H]2CC[C@H]1CC(OC(=O)C(O)c1ccccc1)C2 (stereo not given in full) | 4.74% | –
CC(C)NC[C@H](O)c1ccc(O)c(O)c1 | 2.22% | –
N[C@H](C(=O)O)c1ccc(O)cc1 | -4.27% [at 25.8 µM] | –
O=C1NC(=O)[C@@]2(CCOc3ccc(F)cc32)N1 | 0.0064% | –
CC[N+](CC)(CC)CCOc1ccc(/C=C/c2ccccc2)cc1 | – | inactive
CC(=O)Oc1c(C)c(C)c2c(c1C)CC[C@@](C)(CCC[C@H](C)CCC[C@H](C)CCCC(C)C)O2 | 0.19% | –
CCN(CC)CCNC(=O)c1c(C)[nH]c(/C=C2\C(=O)Nc3ccc(F)cc32)c1C | 6.62% | –
CC(C)c1c(C(=O)Nc2ccccc2)c(-c2ccccc2)c(-c2ccc(F)cc2)n1CC[C@@H](O)C[C@@H](O)CC(=O)O | 11.9% | –
[O-][n+]1cccc(CO)c1 | -2.76% | –
CC(=O)NC(Cc1ccccc1)C(=O)O (stereo not given) | -0.83% | –
NS(=O)(=O)c1cc2c(cc1Cl)NC(CSCc1ccccc1)=NS2(=O)=O | -1.42% | –
COC(=O)[C@H]1[C@H]2C[C@@H]3c4[nH]c5cc(OC)ccc5c4CCN3C[C@H]2C[C@@H](OC(=O)COc2ccc(OC)cc2)[C@@H]1OC | -1.74% | –
COCCOC(=O)C1=C(C)NC(C)=C(C(=O)OC/C=C/c2ccccc2)C1c1cccc([N+](=O)[O-])c1 (stereo not given) | – | inactive
Nc1ncnc2c1ncn2[C@@H]1O[C@H](CO)[C@@H](O)[C@H]1O | -11.3% | –
CN1CCOC(c2ccccc2)c2ccccc2C1 (stereo not given) | -2.25% | –
NCCNCCNCCNCCN | -0.671% [at 6.83 µM] | –

Compound | activity change, negative = inhibition | Potency
COc1ccccc1O | -0.641% [at 104 µM] | –
N[C@@H](CSSC[C@H](N)C(=O)O)C(=O)O | 4.84% [at 0.59 µM] | –
CCOC(=O)[C@H](CCc1ccccc1)N[C@@H](C)C(=O)N1C(=O)N(C)C[C@H]1C(=O)O | -8.49% | –
NCC(=O)CCC(=O)O | -3.22% | –
CC(CN1c2ccccc2Sc2ccccc21)N(C)C (stereo not given) | -1.56% | –
OC[C@H]1O[C@@H](O[C@@H]2[C@@H](CO)O[C@](O)(CO)[C@H]2O)[C@H](O)[C@@H](O)[C@H]1O | -2.66% | –
c1ccc(CN(CC2=NCCN2)c2ccccc2)cc1 | – | inactive
O=C(Oc1ccccc1C(=O)O)c1ccccc1O | -14.4% | –
CCN(CC)CCNC(C(=O)OCCC(C)C)c1ccccc1 (stereo not given) | 6.6% | –
Cc1cc(C(C#N)c2ccc(Cl)cc2)c(Cl)cc1NC(=O)c1cc(I)cc(I)c1O (stereo not given) | – | 3.98 µM (active)
CO/N=C(\C(=O)N[C@@H]1C(=O)N2C(C(=O)O)=C(CSc3nc(=O)c(O)nn3C)CS[C@H]12)c1csc(N)n1 | 1.5% | –
OCCN1CCN(CCCN2c3ccccc3Sc3ccc(Cl)cc32)CC1 | -3.3% | –
CC(O)COc1ccccc1 (stereo not given) | 0.675% | –
C[C@](N)(Cc1ccc(O)cc1)C(=O)O | -1.38% [at 4.99 µM] | –
O=C(O)[C@H](O)c1ccccc1 | -19.8% | –
CC(C)(C)[C@]1(O)CCN2C[C@H]3c4ccccc4CCc4cccc(c43)[C@@H]2C1 | -0.173% | –
O=C(O)Cc1sc(-c2ccccc2)nc1-c1ccc(Cl)cc1 | -6.46% | –
CC1(C)S[C@@H]2[C@H](NC(=O)Cc3ccccc3)C(=O)N2[C@H]1C(=O)O (tested in a mixture with another compound) | -0.605% | –
Cc1cccc(Nc2cc(Cl)nc(SCC(=O)O)n2)c1C | – | inactive
Cc1cccc(C)c1NC(=O)CN(CC(=O)O)CC(=O)O | -5.79% | –
